This note sets out measurements from PubChem BioAssay (NCI).

Holding throughout (test): NCI-60 one-dose screen, 48 h (100 = growth as untreated, 0 = no growth, -100 = all killed)
Holding throughout (conditions): 10 µM unless noted

For test [1], the system named is SK-MEL-2 melanoma.
The test system of test [2] is EKVX NSCLC.
Test [3] relates to SN12C renal.
Test [4] concerns UO-31 renal.
Test [5] deals with TK-10 renal.
The test system of test [6] is ACHN renal.
Test [7] has as its system A498 renal.
In test [8] the test system is CCRF-CEM leukemia.
In test [9] the test system is MOLT-4 leukemia.

SMILES strings stand for the structures. This is part of a sample that, as a whole, favours compounds with a hit. Of some 83,000 tested, about 20% had one in any assay.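 Negative percent growth values reflect cell death: -40 means 40% of the cells present at the start died, and -100 means all died.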 Values without a mark were called inactive. Activity calls are given as the source filed them. The calls were made as follows: active = growth percent below 10; inactive = the rest.

Turning to `O=c1[nH]cnc2c1C(c1ccc(Br)cc1)c1sc3c(F)cccc3c1O2` (centres undefined), the growth was 110% in [1]; 90.9% in test [2]; 98.3% in test [3]; 76% in [4]; 107% in test [5]; 95.1% in test [6]. The growth was 104% in test [7], -50.7% (active) in [8] and 37% in test [9].

In the case of `CCCCCCCCn1ccc2cc(NC(=O)Cn3cc(CN4CCOCC4)nn3)ccc21`, the growth is 100% in [1]; 87.9% in test [2]; 100% in [3]; 78.3% in test [4]; 108% in test [5]; 98.5% in test [6]. Moreover, the growth in test [7] is 99.7%; in test [8], -31.6% (active); in test [9], 35.8%.

For the molecule `CN(C)c1ccc(-c2cc(-c3ccc(Nc4nc(Nc5ccc(Cl)cc5)nc(Nc5ccc(Cl)cc5)n4)cc3)nc(N)c2C#N)cc1`, the growth in test [1] is 68.5%; in [2], 79.8%; in test [3], 113%; in [4], 67.5%; in test [5] it was 104%; in test [6], 82.4%. The growth is 92.5% in test [7], 46.9% in test [8] and 45% in [9].

`CCC(CC)(N(CC(=O)O)CC(=O)O)C(CC)(CC)N(CC(=O)O)CC(=O)O`: the growth in [1] was 112%; in [2], 117%; in test [3], 94.8%; in [4], 103%; in [5], 103%; in test [6], 116%. The growth is 93% in test [8] and 107% in test [9].

`N/C(=N\c1nc2ccccc2s1)NC(=NC1CCCCC1)NC1CCCCC1`: the growth is 41% in test [1]; 45.7% in test [2]; 33.8% in [3]; 20.1% in test [4]; 69.2% in test [5]; 17.1% in test [6]. Moreover, the figures for the growth in [7], in test [8] and in [9] were 45.8%, -1.74% (active) and 4% (active), respectively.

Consider `COc1cc2c(cc1O)[C@@]1(C)[C@H](c3ccccc3Br)OC(=O)N1CC2`, for which the growth is 89.8% in test [1]; 82% in [2]; 87.6% in [3]; 85.3% in test [4]; 91.9% in test [5]; 83.2% in test [6]. Further, the growth was 89.6% in [7], 83% in test [8] and 90.8% in test [9].

Take `CC(C)c1ccc(C(=O)Nc2sc3cc(O)ccc3c2C#N)cc1`: the growth in test [1] is 47.6%; in test [2], 52.9%; in test [3], 34.2%; in [4], 25.1%; in test [5] it was 63.4%; in test [6], 47.3%. For the same molecule, the growth in test [7] was -0.765% (active); in test [8] it was 12.3%; in [9], 18.3%.

For the molecule `COc1ccc(C2C3=C(COC3=O)N(CCO)c3cc4c(cc32)OCCO4)cc1OC` (centres undefined), the growth is 55.3% in [1]; 56.5% in [2]; 42% in test [3]; 66.2% in [4]; 65.1% in test [5]; 42.2% in test [6]. Also, the growth in test [7] was -5.71% (active); in test [8], 21.1%; in test [9] it was 55.3%.

For the molecule `COc1cc(C(=O)/C=C/c2c(-c3cccs3)nc3ccccn23)cc(OC)c1OC`, the growth in test [1] was 10.7%; in test [2], 4.84% (active); in test [3] it was 4.93% (active); in [4], 10.7%; in [5] it was 0.55% (active); in test [6] it was -23.4% (active). The growth in test [7] was -21.8% (active); in test [8], 12.3%; in test [9], -0.559% (active).

Take `CCOC(=O)c1c(C)nn(CC(O)c2ccccc2)c1NC(=O)Nc1cccc(F)c1` (centres undefined): the growth in test [1] is 90.9%; in test [2], 91.2%; in test [3], 84.1%; in [4], 74.8%; in test [5], 110%; in test [6], 89.7%. For the same molecule, the growth in [7] was 70.9%; in test [8], 89.3%; in [9], 88.7%.
